30 sequences from paper PMC9838217, “Structure of SALL4 zinc finger domain reveals link between AT-rich DNA binding and Okihiro syndrome” can be followed below.

Changes are numbered by the printed parent chain.

Assay in all cases: HT-SELEX; high values mean tight binding
Common to all, as to conditions: protein: recombinant; vector His6-GST; dsDNA, one strand shown

For one test, the target named is T1, SALL4 ZFC4 WT (HT-SELEX) (Mus musculus, UniProt Q8BX22 870-940).
T1 sequence: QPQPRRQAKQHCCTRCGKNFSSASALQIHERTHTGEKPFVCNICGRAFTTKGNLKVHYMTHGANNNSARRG
The procedure, abridged:
(§1)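 In triplicate selections of up to 6 cycles, purified recombinant mouse SALL4 zinc finger cluster 4 (residues 870–940, 1 µg) was incubated 10 min at room temperature with library DNA (1.5 µg, then 200 ng) in 100 µl of 10 mM Tris–HCl pH 7.5, 50 mM NaCl, poly(dI-dC) and DTT, and complexes were captured on Ni2+ beads, washed and PCR-amplified. Sequencing was done on MiSeq with scanning for 6-mers. The binding signal is each canonical k-mer's read fraction, reported as fold change against the initial random library.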

For test [1], the target named is T2, SALL4 ZFC4 R900W (HT-SELEX) (Mus musculus, UniProt Q8BX22 870-940, R900W).
T2 sequence: T1 sequence with R31W
An outline of the steps:
as §1

The target of test [2] is T3, SALL4 ZFC4 G921D (HT-SELEX) (Mus musculus, UniProt Q8BX22 870-940, G921D).
T3 sequence: T1 sequence with G52D
An outline of the steps: as §1

Consider AGTCAT, for which the figures for the binding signal (with SALL4 ZFC4 WT (HT-SELEX); in test [1]; in test [2]) were 1.45 ± 0.0471 fold-change vs cycle 0, 1.53 ± 0.0494 fold-change vs cycle 0 and 1.46 ± 0.106 fold-change vs cycle 0, respectively.
AATAAT: the results for the binding signal (with SALL4 ZFC4 WT (HT-SELEX); in test [1]; in test [2]) were 4.57 ± 0.438 fold-change vs cycle 0, 2.66 ± 0.189 fold-change vs cycle 0 and 2.27 ± 0.265 fold-change vs cycle 0, respectively.
As for CACTAC, the figures for the binding signal (with SALL4 ZFC4 WT (HT-SELEX); in test [1]; in test [2]) were 0.801 ± 0.0178 fold-change vs cycle 0, 0.9075 ± 0.0089 fold-change vs cycle 0 and 0.938 ± 0.0237 fold-change vs cycle 0, respectively.
Consider ACATCG, for which the binding signal with SALL4 ZFC4 WT (HT-SELEX) amounted to 0.64 ± 0.0291 fold-change vs cycle 0; in test [1], 0.729 ± 0.00758 fold-change vs cycle 0; in test [2] it was 0.829 ± 0.0505 fold-change vs cycle 0.
As to CTATTA, the binding signal worked out at 2.26 ± 0.136 fold-change vs cycle 0 in the test with SALL4 ZFC4 WT (HT-SELEX), 2.05 ± 0.132 fold-change vs cycle 0 in test [1] and 1.81 ± 0.165 fold-change vs cycle 0 in test [2].
As to CCAACG, the results for the binding signal (with SALL4 ZFC4 WT (HT-SELEX); in test [1]; in test [2]) were 0.347 ± 0.0246 fold-change vs cycle 0, 0.388 ± 0.0249 fold-change vs cycle 0 and 0.505 ± 0.0781 fold-change vs cycle 0, respectively.
Consider ACCTGA, for which the binding signal with SALL4 ZFC4 WT (HT-SELEX) worked out at 0.842 ± 0.0331 fold-change vs cycle 0; in test [1], 1 ± 0.047 fold-change vs cycle 0; in test [2], 1.02 ± 0.0552 fold-change vs cycle 0.
Turning to ACAAGC, the binding signal is 0.616 ± 0.0453 fold-change vs cycle 0 in the test with SALL4 ZFC4 WT (HT-SELEX), 0.707 ± 0.0111 fold-change vs cycle 0 in test [1] and 0.798 ± 0.0212 fold-change vs cycle 0 in test [2].
For the sequence ACATCT, the binding signal in the test with SALL4 ZFC4 WT (HT-SELEX) was 1.34 ± 0.0364 fold-change vs cycle 0; in test [1], 1.46 ± 0.0394 fold-change vs cycle 0; in test [2], 1.4 ± 0.0574 fold-change vs cycle 0.
As for GAAGTC, the values for the binding signal (with SALL4 ZFC4 WT (HT-SELEX); in test [1]; in test [2]) were 0.797 ± 0.0523 fold-change vs cycle 0, 0.906 ± 0.0176 fold-change vs cycle 0 and 0.953 ± 0.00992 fold-change vs cycle 0, respectively.
With AATTTG, the binding signal with SALL4 ZFC4 WT (HT-SELEX) was 1.6 ± 0.112 fold-change vs cycle 0; in test [1], 1.56 ± 0.101 fold-change vs cycle 0; in test [2], 1.51 ± 0.0903 fold-change vs cycle 0.
As to CAGAAC, the binding signal with SALL4 ZFC4 WT (HT-SELEX) was determined as 0.725 ± 0.0111 fold-change vs cycle 0; in test [1], 0.847 ± 0.0358 fold-change vs cycle 0; in test [2], 0.863 ± 0.0478 fold-change vs cycle 0.
In the case of AGTAAG, the binding signal stood at 1.58 ± 0.0246 fold-change vs cycle 0 in the test with SALL4 ZFC4 WT (HT-SELEX), 1.73 ± 0.024 fold-change vs cycle 0 in test [1] and 1.53 ± 0.116 fold-change vs cycle 0 in test [2].
Regarding AGTTGC, the binding signal with SALL4 ZFC4 WT (HT-SELEX) is 0.578 ± 0.0388 fold-change vs cycle 0; in test [1], 0.664 ± 0.014 fold-change vs cycle 0; in test [2], 0.77 ± 0.0363 fold-change vs cycle 0.
On the same counts, the results for ATAAGG are 1.55 ± 0.0418 fold-change vs cycle 0, 1.63 ± 0.0717 fold-change vs cycle 0 and 1.46 ± 0.077 fold-change vs cycle 0.
The matching figures for CTAGTC: 0.766 ± 0.0364 fold-change vs cycle 0, 0.918 ± 0.0254 fold-change vs cycle 0 and 0.941 ± 0.0142 fold-change vs cycle 0.
On the same counts, the results for AGTCGA are 0.617 ± 0.0356 fold-change vs cycle 0, 0.697 ± 0.0314 fold-change vs cycle 0 and 0.807 ± 0.0559 fold-change vs cycle 0.
Consider GGTTCA, for which the binding signal with SALL4 ZFC4 WT (HT-SELEX) came out at 0.788 ± 0.0387 fold-change vs cycle 0; in test [1] it was 0.916 ± 0.0428 fold-change vs cycle 0; in test [2], 0.966 ± 0.0244 fold-change vs cycle 0.
On the same counts, the results for CAATAC are 1.22 ± 0.0144 fold-change vs cycle 0, 1.3 ± 0.0388 fold-change vs cycle 0 and 1.29 ± 0.0522 fold-change vs cycle 0.
For the sequence ACAAAA, the binding signal came to 1.6 ± 0.0623 fold-change vs cycle 0 with SALL4 ZFC4 WT (HT-SELEX), 1.61 ± 0.0945 fold-change vs cycle 0 in test [1] and 1.5 ± 0.125 fold-change vs cycle 0 in test [2].
As to CGGTTA, the binding signal with SALL4 ZFC4 WT (HT-SELEX) was found to be 0.677 ± 0.0447 fold-change vs cycle 0; in test [1] it was 0.748 ± 0.0385 fold-change vs cycle 0; in test [2], 0.801 ± 0.0326 fold-change vs cycle 0.
The matching figures for TAAAGA: 2.04 ± 0.114 fold-change vs cycle 0, 2.15 ± 0.111 fold-change vs cycle 0 and 1.82 ± 0.201 fold-change vs cycle 0.
For CTGAAC, the binding signal worked out at 0.859 ± 0.0362 fold-change vs cycle 0 with SALL4 ZFC4 WT (HT-SELEX), 0.995 ± 0.0342 fold-change vs cycle 0 in test [1] and 1.01 ± 0.0412 fold-change vs cycle 0 in test [2].
As for ACTTAT, the binding signal with SALL4 ZFC4 WT (HT-SELEX) was 2.49 ± 0.156 fold-change vs cycle 0; in test [1], 2.19 ± 0.135 fold-change vs cycle 0; in test [2], 1.9 ± 0.197 fold-change vs cycle 0.
Regarding CAGTCC, the binding signal amounted to 0.44 ± 0.0267 fold-change vs cycle 0 with SALL4 ZFC4 WT (HT-SELEX), 0.544 ± 0.0287 fold-change vs cycle 0 in test [1] and 0.63 ± 0.0382 fold-change vs cycle 0 in test [2].
The matching figures for AGCTGA: 0.687 ± 0.028 fold-change vs cycle 0, 0.802 ± 0.0342 fold-change vs cycle 0 and 0.882 ± 0.0146 fold-change vs cycle 0.
The matching figures for AAGACG: 0.635 ± 0.0182 fold-change vs cycle 0, 0.735 ± 0.023 fold-change vs cycle 0 and 0.815 ± 0.0404 fold-change vs cycle 0.
In the case of CAGAAG, the binding signal with SALL4 ZFC4 WT (HT-SELEX) amounted to 0.787 ± 0.03 fold-change vs cycle 0; in test [1], 0.933 ± 0.0195 fold-change vs cycle 0; in test [2], 0.93 ± 0.0319 fold-change vs cycle 0.
The matching figures for CCCAAG: 0.456 ± 0.0184 fold-change vs cycle 0, 0.532 ± 0.00725 fold-change vs cycle 0 and 0.619 ± 0.0423 fold-change vs cycle 0.
On to GTTATA, for which the results for the binding signal (with SALL4 ZFC4 WT (HT-SELEX); in test [1]; in test [2]) were 2.5 ± 0.231 fold-change vs cycle 0, 2.05 ± 0.15 fold-change vs cycle 0 and 1.78 ± 0.179 fold-change vs cycle 0, respectively.
